Test results from PubChem BioAssay (Tox21).
Results filed as inconclusive are left out. A call without a number means that no potency is given here. The source made the active and inactive calls. Unless noted, calls follow the shape of the dose curve; as a rule, active = well fitted curve in the direction sought with a large enough effect in the repeat runs; inconclusive = weak or mixed curves; inactive = no such curve, though single readings can be large; an effect the other way counts as inactive or inconclusive.

Key:
[1] = qHTS assay to identify small molecule antagonists of the glucocorticoid receptor (GR) signaling pathway - cell viability counter screen (AID 720693); also: nearly all actives have a fitted effect of over 55% in size
[2] = qHTS assay for identifying genotoxic compounds that show differential cytotoxicity against isogenic chicken DT40 cell lines with known DNA damage response pathways - Rev3 mutant cell line (AID 743014); also: nearly all actives have a fitted effect of over 55% in size; also: potency is read from the fitted curve at half-maximal effect
[3] = qHTS assay to identify small molecule antagonists of the androgen receptor (AR) signaling pathway - cell viability counter screen (AID 743033; also: nearly all actives have a fitted effect of over 45% in size)
[4] = molecular target: Androgen receptor (Homo sapiens) (UniProt P10275); experiment: qHTS assay to identify small molecule agonists of the androgen receptor (AR) signaling pathway using the MDA cell line (AID 743040; also: nearly all actives have a fitted effect of over 20% in size; also: potency is read from the fitted curve at half-maximal effect)
Method in brief: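 Cells plated, 5 h at 37C/0% CO2; compound or DMSO pinned; 16 h at 37C; ONE-Glo added; luminescence measured after 30 min at room temperature. Reporter line: MDA-kb2 with MMTV-luciferase responsive to AR and GR.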

[5] = qHTS assay to identify small molecule antagonists of the androgen receptor (AR) signaling pathway using the MDA cell line - cell viability counter screen (AID 743041; also: nearly all actives have a fitted effect of over 45% in size; also: potency is read from the fitted curve at half-maximal effect)
Method in brief: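 Cells were plated at 3,000 per well and left 5 h. Compounds in DMSO were then pinned in, followed by R1881. After 16 h at 37C, CellTiter-Fluor fluorescence gave viability.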

[6] = molecular target: Androgen receptor (Homo sapiens) (UniProt P10275); experiment: qHTS assay to identify small molecule antagonists of the androgen receptor (AR) signaling pathway using the MDA cell line (AID 743042; also: nearly all actives have a fitted effect of over 55% in size)
Method in brief: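 Antagonist mode: compounds plus R1881 agonist added to MDA-kb2 AR-luc cells, incubated 16 h at 37C. Luciferase reporter luminescence quantified, with multiplexed CellTiter-Fluor readout for cell viability.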

[7] = qHTS assay to identify small molecule antagonists of the thyroid receptor (TR) signaling pathway (AID 743065); also: nearly all actives have a fitted effect of over 55% in size; also: potency is read from the fitted curve at half-maximal effect
Method in brief: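 Antagonism measured as loss of luciferase signal in GH3 cells stably carrying a TRE-luciferase reporter, co-treated with compound and T3 (1 nM final) for 23.5 h at 37 C. Viability was read in the same well by CellTiter-Fluor.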

[8] = tested on: thyroid hormone receptor (rat, GH3 cells); experiment: qHTS assay to identify small molecule agonists of the thyroid receptor (TR) signaling pathway (AID 743066; calls by dose curve)
[9] = qHTS assay to identify small molecule antagonists of the estrogen receptor alpha (ER-alpha) signaling pathway - cell viability counter screen (AID 743074; calls by dose curve;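 also: HEK293 cells carrying ER-alpha-UAS-bla reporter stimulated with 17beta-estradiol; nearly all actives have a fitted effect of over 45% in size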)
[10] = molecular target: Estrogen receptor (Homo sapiens) (UniProt P03372); experiment: qHTS assay to identify small molecule agonists of the estrogen receptor alpha (ER-alpha) signaling pathway (AID 743075; calls by dose curve;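 also: HEK293 GripTite cells with ER-alpha and UAS-driven beta-lactamase reporter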)
[11] = qHTS assay to identify small molecule antagonists of the estrogen receptor alpha (ER-alpha) signaling pathway using the BG1 cell line (AID 743080; calls by dose curve;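 also: BG1 cells stimulated with 17beta-estradiol alongside compound; nearly all actives have a fitted effect of over 25% in size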; also: potency is read from the fitted curve at half-maximal effect)
Method in brief: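 Readout is ONE-Glo luminescence, taken 30 min at room temperature after reagent addition, preceded by a CellTiter-Fluor viability read; BG1-Luc-4E2 cells had received compound and 17beta-estradiol for 21.5 h at 37 C.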

Aromatase (Homo sapiens) = Aromatase (Homo sapiens) (UniProt P11511); experiment: qHTS assay to identify aromatase inhibitors (AID 743083); also: nearly all actives have a fitted effect of over 55% in size; also: potency is read from the fitted curve at half-maximal effect
[12] = qHTS assay for identifying genotoxic compounds that show differential cytotoxicity against isogenic chicken DT40 cell lines with known DNA damage response pathways - Rad54/Ku70 mutant cell line (AID 743015); also: nearly all actives have a fitted effect of over 60% in size; also: potency is read from the fitted curve at half-maximal effect
[13] = qHTS assay to identify small molecule antagonists of the thyroid receptor (TR) signaling pathway - cell viability counter screen (AID 743064); also: nearly all actives have a fitted effect of over 50% in size; also: potency is read from the fitted curve at half-maximal effect
Method in brief: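 In-well cytotoxicity read by CellTiter-Fluor (30 min, 37 C) following 23.5 h exposure of GH3 cells bearing a TRE-luciferase sensor. Compounds were added alongside 1 nM (final) T3 to drive TR transactivation.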

[14] = molecular target: Estrogen receptor (Homo sapiens) (UniProt P03372); experiment: qHTS assay to identify small molecule antagonists of the estrogen receptor alpha (ER-alpha) signaling pathway (AID 743069; active = well fitted curve in the direction sought with a large enough effect in the signal ratio in the repeat runs, not every such curve was filed as active; the % refers to the signal ratio)
Method in brief: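 ER-alpha-UAS-bla GripTite HEK293 line; 2% charcoal-stripped FBS overnight; plated, 4 hr 37C/5% CO2; cpd in DMSO + 17beta-estradiol, 18 hr 37C; LiveBLAzer B/G FRET substrate 2 hr RT; fluorescence intensity.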

[15] = molecular target: Estrogen receptor (Homo sapiens) (UniProt P03372); experiment: qHTS assay to identify small molecule agonists of the estrogen receptor alpha (ER-alpha) signaling pathway using the BG1 cell line (AID 743079); details: BG1Luc4E2 cells, ERE-luciferase agonist, 22 h; activation: at 70.3 µM (top of the series); also: nearly all actives have a fitted effect of over 20% in size; also: potency is read from the fitted curve at half-maximal effect
[16] = qHTS assay to identify small molecule antagonists of the estrogen receptor alpha (ER-alpha) signaling pathway using the BG1 cell line - cell viability counter screen (AID 743081);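 also: compound given together with 17beta-estradiol as the ER stimulus; nearly all actives have a fitted effect of over 45% in size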; also: potency is read from the fitted curve at half-maximal effect
[17] = molecular target: Androgen receptor (Homo sapiens) (UniProt P10275); experiment: qHTS assay to identify small molecule antagonists of the androgen receptor (AR) signaling pathway (AID 743035; active = well fitted inhibition curve with a large enough effect in the signal ratio in the repeat runs, not every such curve was filed as active; the % refers to the signal ratio; also: potency is read from the fitted curve at half-maximal effect)
Method in brief: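 Fluorescence from a beta-lactamase FRET substrate (LiveBLAzer B/G, 2 h, room temperature) measured inhibition of R1881-stimulated signaling in GeneBLAzer AR-UAS-bla HEK293 cells exposed to compound for 16 h at 37C.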

[18] = molecular target: Androgen receptor (Homo sapiens) (UniProt P10275); experiment: qHTS assay to identify small molecule agonists of the androgen receptor (AR) signaling pathway (AID 743036; active = well fitted activation curve with a large enough effect in the signal ratio in the repeat runs, with a control signal flat, not every such curve was filed as active; the % refers to the signal ratio)
Method in brief: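 Activation was read as beta-lactamase FRET signal from LiveBLAzer B/G substrate, added for 2 h at room temperature. Before that, GeneBLAzer AR-UAS-bla GripTite (HEK293) cells had 16 h compound exposure at 37C.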

Sequence of Estrogen receptor (Homo sapiens) (P03372 whole entry, looked up): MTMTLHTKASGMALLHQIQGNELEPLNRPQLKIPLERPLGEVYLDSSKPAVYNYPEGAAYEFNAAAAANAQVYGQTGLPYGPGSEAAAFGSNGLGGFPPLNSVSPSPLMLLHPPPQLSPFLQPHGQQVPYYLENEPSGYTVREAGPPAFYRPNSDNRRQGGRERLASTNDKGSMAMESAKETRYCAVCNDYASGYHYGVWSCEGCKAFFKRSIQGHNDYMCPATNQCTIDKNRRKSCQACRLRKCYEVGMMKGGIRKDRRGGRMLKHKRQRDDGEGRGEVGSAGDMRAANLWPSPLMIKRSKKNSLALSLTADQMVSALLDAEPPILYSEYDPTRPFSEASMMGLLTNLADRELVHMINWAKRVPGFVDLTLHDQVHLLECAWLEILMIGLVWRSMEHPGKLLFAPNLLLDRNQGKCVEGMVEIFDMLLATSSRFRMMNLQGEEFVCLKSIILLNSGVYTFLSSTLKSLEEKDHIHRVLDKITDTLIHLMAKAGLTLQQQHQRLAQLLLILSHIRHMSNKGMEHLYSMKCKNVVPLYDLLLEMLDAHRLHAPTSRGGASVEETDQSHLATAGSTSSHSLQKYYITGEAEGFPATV
Sequence of Aromatase (Homo sapiens) (P11511 whole entry, looked up): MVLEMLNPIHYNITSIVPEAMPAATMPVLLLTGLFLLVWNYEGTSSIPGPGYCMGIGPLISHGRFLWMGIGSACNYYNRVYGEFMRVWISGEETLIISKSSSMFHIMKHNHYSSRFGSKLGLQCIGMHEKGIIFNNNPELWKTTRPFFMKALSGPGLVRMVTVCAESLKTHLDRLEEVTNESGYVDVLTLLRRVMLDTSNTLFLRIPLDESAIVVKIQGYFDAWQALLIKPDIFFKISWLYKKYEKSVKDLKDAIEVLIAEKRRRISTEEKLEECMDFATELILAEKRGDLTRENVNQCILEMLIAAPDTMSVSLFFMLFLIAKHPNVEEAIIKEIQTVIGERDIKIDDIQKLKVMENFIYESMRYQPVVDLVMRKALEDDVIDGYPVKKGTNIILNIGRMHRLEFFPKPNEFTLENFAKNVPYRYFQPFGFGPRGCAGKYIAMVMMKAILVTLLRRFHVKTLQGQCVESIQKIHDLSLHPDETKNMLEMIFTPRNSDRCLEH
Sequence of Androgen receptor (Homo sapiens) (P10275 whole entry, looked up): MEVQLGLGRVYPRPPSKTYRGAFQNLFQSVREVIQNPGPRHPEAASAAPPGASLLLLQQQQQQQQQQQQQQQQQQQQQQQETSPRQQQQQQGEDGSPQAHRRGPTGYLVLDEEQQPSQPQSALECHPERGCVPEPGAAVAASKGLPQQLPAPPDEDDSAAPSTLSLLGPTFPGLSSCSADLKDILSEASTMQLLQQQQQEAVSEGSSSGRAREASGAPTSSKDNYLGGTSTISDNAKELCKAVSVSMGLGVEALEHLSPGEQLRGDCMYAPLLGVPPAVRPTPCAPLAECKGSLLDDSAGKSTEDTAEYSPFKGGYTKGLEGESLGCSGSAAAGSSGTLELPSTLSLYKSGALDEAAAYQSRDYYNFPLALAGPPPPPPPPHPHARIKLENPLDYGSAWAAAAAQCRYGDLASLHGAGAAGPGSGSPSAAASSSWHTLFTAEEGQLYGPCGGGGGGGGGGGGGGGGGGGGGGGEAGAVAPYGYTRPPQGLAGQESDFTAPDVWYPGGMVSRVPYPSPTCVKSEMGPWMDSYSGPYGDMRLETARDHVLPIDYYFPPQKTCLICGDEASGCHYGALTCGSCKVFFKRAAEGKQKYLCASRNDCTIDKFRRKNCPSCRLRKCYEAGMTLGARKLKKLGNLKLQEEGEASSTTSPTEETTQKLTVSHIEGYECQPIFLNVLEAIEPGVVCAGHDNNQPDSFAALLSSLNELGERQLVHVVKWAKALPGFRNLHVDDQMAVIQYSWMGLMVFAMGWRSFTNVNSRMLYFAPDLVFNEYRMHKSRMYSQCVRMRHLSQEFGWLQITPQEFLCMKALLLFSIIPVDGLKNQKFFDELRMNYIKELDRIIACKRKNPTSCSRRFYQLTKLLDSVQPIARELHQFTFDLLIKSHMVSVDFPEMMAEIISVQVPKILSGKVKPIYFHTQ

| Compound | Potency [1] | Potency [2] | Potency [3] | Potency [4] | Potency [5] | Potency [6] | Potency [7] | Potency [8] | Potency [9] | Potency [10] | Potency [11] | Potency (Aromatase (Homo sapiens)) | Potency [12] | Potency [13] | Potency [14] | Potency [15] | Potency [16] | Potency [17] | Potency [18] |
| --- | --- | --- | --- | --- | --- | --- | --- | --- | --- | --- | --- | --- | --- | --- | --- | --- | --- | --- | --- |
| Cc1cc(Nc2ccccc2C(=O)O)ccc1Cl | inactive | 29.8 µM (active) | inactive | inactive | inactive | inactive | 26.6 µM (active) | inactive | inactive | inactive | inactive | inactive | – | – | – | – | – | – | – |
| O=C(CCCCCCCCCCCCC1CCCC1)Nc1ccc(S(=O)(=O)c2ccc(NC(=O)CCCCCCCCCCCCC3CCCC3)cc2)cc1 | inactive | – | inactive | – | inactive | – | inactive | inactive | inactive | inactive | inactive | inactive | inactive | inactive | inactive | inactive | inactive | – | – |
| Cn1c(=O)c2c(ncn2CCOC(=O)C(C)(C)Oc2ccc(Cl)cc2)n(C)c1=O | inactive | inactive | inactive | – | inactive | – | inactive | inactive | inactive | inactive | 29.8 µM (active) | inactive | – | – | inactive | inactive | inactive | – | – |
| O=C(O)c1c(Cl)c(Cl)c(Cl)c(Cl)c1-c1c2cc(I)c(=O)c(I)c-2oc2c(I)c(O)c(I)cc12 | inactive | inactive | inactive | 13.3 µM (active) | 24.8 µM (active) | inactive | 23.7 µM (active) | inactive | – | inactive | inactive | inactive | – | 23.7 µM (active) | – | – | 23.7 µM (active) | inactive | inactive |
| COc1ccc(C(=O)Nc2ccccc2CCC2CCCCN2C)cc1 (stereo not given) | inactive | inactive | – | – | inactive | – | – | – | – | inactive | inactive | inactive | inactive | – | inactive | – | 2.98 µM (active) | – | – |
| CCCCCCCCCCCCCCCCCCCCCC(=O)Nc1ccn([C@@H]2O[C@H](CO)[C@@H](O)[C@@H]2O)c(=O)n1 | inactive | 23.7 µM (active) | – | inactive | inactive | inactive | 18.8 µM (active) | inactive | inactive | – | – | inactive | 26.6 µM (active) | – | – | – | inactive | – | inactive |
| C[C@]12C=CC(=O)C=C1CC[C@@H]1[C@@H]2[C@@H](O)C[C@@]2(C)[C@H]1CC[C@]2(O)C(=O)COC(=O)CCC(=O)O | inactive | inactive | inactive | – | – | – | inactive | inactive | inactive | inactive | – | inactive | inactive | inactive | – | – | – | – | – |
| C=C[C@]1(C)C[C@@H](OC(=O)CSC(C)(C)CNC(=O)[C@H](N)C(C)C)[C@]2(C)[C@H](C)CC[C@]3(CCC(=O)[C@H]32)[C@@H](C)[C@@H]1O | inactive | 0.335 µM (active) | – | inactive | – | – | 13.3 µM (active) | inactive | inactive | inactive | – | 21.1 µM (active) | 0.376 µM (active) | 2.66 µM (active) | inactive | – | 5.96 µM (active) | 23.9 µM (active) | – |
| CN1CCN2c3ncccc3Cc3ccccc3C2C1 (stereo not given) | inactive | inactive | – | – | inactive | – | 21.1 µM (active) | inactive | inactive | – | – | – | – | – | – | – | inactive | – | – |
| CCCCC(C)(O)C/C=C/[C@H]1[C@H](O)CC(=O)[C@@H]1CCCCCCC(=O)OC (stereo not given in full) | inactive | 1.68 µM (active) | – | – | inactive | – | inactive | inactive | inactive | – | – | inactive | 1.19 µM (active) | – | – | – | inactive | – | – |
| CCCCCCCCCCCCOCCCN | inactive | inactive | inactive | inactive | inactive | inactive | inactive | inactive | inactive | inactive | inactive | inactive | – | inactive | inactive | inactive | inactive | inactive | inactive |
| CC#CCC(C)[C@H](O)/C=C/[C@@H]1[C@H]2C/C(=C/CCCC(=O)O)C[C@H]2C[C@H]1O (stereo not given in full) | inactive | inactive | – | – | inactive | – | inactive | inactive | inactive | inactive | inactive | inactive | inactive | inactive | inactive | 29.8 µM (active) | – | – | – |
| CN1CCC(OC(=O)C(Oc2ccc(Cl)cc2)Oc2ccc(Cl)cc2)CC1 | inactive | inactive | inactive | – | inactive | – | – | inactive | inactive | inactive | inactive | inactive | inactive | – | inactive | inactive | inactive | – | – |
| CC(=O)OCC(=O)[C@@]12OC3(CCCC3)O[C@@H]1C[C@H]1[C@@H]3CCC4=CC(=O)C=C[C@]4(C)[C@@]3(F)[C@@H](O)C[C@@]12C | inactive | inactive | – | – | inactive | – | inactive | inactive | inactive | inactive | – | inactive | – | inactive | inactive | – | – | – | – |
| CS(=O)(=O)c1ccc(C2=C(c3ccccc3)C(=O)OC2)cc1 | inactive | inactive | inactive | – | – | – | inactive | inactive | inactive | – | – | inactive | inactive | inactive | – | – | inactive | – | – |
| COc1ccc(-c2noc(CC(=O)O)c2-c2ccc(OC)cc2)cc1 | inactive | – | inactive | – | inactive | inactive | inactive | inactive | inactive | – | – | inactive | inactive | inactive | – | – | inactive | – | – |
| CN(C)CCCN1c2ccccc2C(C)(C)c2ccccc21 | inactive | 26.6 µM (active) | – | inactive | – | inactive | 26.6 µM (active) | – | inactive | inactive | inactive | inactive | 21.1 µM (active) | 23.7 µM (active) | inactive | inactive | inactive | inactive | inactive |
